# Data reported in PMC7862700, “An all-to-all approach to the identification of sequence-specific readers for epigenetic DNA modifications on cytosine”.
# Columns and labels:
# Assay in all cases: DAPPL (digital affinity profiling via proximity ligation, sequencing); 10 mM Tris-HCl pH 7.5, 50 mM NaCl, 1 mM DTT, 4% glycerol, room temperature, 30 min; GST-TFs on glutathione beads, 16-mer random dsDNA library, 0.1% formaldehyde crosslink after washing; high values mean tight binding
# Settings in all cases: protein: recombinant; tags: N-terminal GST; dsDNA, one strand shown
# FEV = target: T1, FEV (Homo sapiens, UniProt Q99581 1-238)
# T1 sequence: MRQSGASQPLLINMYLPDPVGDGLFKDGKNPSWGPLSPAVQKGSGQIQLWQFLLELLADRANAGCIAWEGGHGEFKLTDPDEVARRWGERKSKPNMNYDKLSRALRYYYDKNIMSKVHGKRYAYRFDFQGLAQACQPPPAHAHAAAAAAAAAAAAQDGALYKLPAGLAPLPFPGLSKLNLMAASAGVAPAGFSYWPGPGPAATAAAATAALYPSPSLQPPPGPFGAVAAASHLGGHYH
# Method in brief: (§1)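 In yeast, human transcription factors were expressed with a GST fusion, then pulled down on glutathione beads and given DNA barcodes. Pooled with a tag-only sample, they were exposed to 200 nmole of a 16-mer random double-stranded DNA library (Tris/NaCl/DTT/glycerol buffer, room temperature, 30 min), washed, crosslinked with 0.1% formaldehyde, proximity-ligated using BsaI/T4 ligase for 1 h at 37 °C, PCR-amplified and read on an Illumina NextSeq500. Each hexamer's frequency of reads for a factor, divided by the matching frequency for the tag-only sample, gives the binding signal.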
# ETV5 = ETV5 (Homo sapiens, UniProt P41161 1-510)
# Method in brief: as §1
# SPIC = target: T2, SPIC (Homo sapiens, UniProt Q8N5J4 1-248)
# T2 sequence: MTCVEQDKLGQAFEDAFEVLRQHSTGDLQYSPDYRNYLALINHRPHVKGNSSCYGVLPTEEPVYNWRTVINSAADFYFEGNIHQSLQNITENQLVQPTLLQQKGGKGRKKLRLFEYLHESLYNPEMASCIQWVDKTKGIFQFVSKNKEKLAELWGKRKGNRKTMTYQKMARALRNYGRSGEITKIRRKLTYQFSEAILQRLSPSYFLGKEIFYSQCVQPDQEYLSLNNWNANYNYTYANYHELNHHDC
# Method in brief: as §1
# ELF4 = ELF4 (Homo sapiens, UniProt Q99607 1-663)
# Method in brief: as §1
# ELK4 = target: T3, ELK4 (Homo sapiens, UniProt P28324-2 1-405)
# T3 sequence: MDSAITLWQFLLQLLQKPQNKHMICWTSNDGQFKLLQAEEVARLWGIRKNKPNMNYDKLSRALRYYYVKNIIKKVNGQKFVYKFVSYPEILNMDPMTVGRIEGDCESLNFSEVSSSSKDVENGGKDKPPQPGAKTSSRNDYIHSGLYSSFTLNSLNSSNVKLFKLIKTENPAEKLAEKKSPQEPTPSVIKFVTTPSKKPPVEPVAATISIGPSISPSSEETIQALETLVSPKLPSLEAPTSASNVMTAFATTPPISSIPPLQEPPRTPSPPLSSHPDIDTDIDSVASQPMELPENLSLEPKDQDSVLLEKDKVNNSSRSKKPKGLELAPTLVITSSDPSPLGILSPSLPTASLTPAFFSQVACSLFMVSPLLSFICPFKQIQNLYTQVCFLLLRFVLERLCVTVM
# Method in brief: as §1
# ETV2 = target: T4, ETV2 (Homo sapiens, UniProt O00321 1-342)
# T4 sequence: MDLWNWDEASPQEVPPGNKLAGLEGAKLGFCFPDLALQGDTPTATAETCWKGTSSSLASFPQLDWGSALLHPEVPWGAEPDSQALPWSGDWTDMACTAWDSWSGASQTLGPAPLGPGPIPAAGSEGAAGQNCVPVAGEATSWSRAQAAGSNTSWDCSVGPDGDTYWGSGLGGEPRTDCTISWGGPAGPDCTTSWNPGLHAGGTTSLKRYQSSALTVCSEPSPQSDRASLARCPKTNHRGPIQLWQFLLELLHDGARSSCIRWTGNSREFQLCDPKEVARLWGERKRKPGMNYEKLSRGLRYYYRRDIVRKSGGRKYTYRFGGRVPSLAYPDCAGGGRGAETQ
# Method in brief: as §1
# ETV1 = ETV1 (Homo sapiens, UniProt P50549 1-477)
# Method in brief: as §1
# ERF = target: T5, ERF (Homo sapiens, UniProt P50548 1-548)
# T5 sequence: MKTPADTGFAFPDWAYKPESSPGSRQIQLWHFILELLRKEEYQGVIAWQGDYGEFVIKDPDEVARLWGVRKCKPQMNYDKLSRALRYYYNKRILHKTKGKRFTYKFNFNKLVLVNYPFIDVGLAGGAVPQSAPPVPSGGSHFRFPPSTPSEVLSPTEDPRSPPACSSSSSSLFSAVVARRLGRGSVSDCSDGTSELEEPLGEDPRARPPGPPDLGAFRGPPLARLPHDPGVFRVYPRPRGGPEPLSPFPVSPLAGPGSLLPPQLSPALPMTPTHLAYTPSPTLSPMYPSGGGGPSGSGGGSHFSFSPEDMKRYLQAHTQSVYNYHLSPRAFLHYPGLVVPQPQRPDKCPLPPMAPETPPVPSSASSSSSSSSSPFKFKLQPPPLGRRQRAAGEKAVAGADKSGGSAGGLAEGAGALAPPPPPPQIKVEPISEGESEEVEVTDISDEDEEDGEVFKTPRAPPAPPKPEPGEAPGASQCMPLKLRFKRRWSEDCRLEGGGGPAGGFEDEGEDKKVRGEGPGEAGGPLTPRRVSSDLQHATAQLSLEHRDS
# Method in brief: as §1
# ETV3L = target: T6, ETV3L (Homo sapiens, UniProt Q6ZN32 1-361)
# T6 sequence: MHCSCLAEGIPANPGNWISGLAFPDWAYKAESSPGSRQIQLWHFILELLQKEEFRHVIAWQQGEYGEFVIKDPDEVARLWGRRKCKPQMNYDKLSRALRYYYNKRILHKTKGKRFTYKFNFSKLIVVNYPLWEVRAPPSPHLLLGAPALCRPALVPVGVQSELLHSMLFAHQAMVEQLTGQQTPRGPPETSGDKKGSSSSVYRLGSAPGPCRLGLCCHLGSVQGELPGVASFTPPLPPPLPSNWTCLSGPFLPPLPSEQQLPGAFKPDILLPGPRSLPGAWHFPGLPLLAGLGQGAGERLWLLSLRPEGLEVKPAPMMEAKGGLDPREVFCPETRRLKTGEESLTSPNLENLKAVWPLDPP
# Method in brief: as §1
# ETS2 = target: T7, ETS2 (Homo sapiens, UniProt P15036 1-469)
# T7 sequence: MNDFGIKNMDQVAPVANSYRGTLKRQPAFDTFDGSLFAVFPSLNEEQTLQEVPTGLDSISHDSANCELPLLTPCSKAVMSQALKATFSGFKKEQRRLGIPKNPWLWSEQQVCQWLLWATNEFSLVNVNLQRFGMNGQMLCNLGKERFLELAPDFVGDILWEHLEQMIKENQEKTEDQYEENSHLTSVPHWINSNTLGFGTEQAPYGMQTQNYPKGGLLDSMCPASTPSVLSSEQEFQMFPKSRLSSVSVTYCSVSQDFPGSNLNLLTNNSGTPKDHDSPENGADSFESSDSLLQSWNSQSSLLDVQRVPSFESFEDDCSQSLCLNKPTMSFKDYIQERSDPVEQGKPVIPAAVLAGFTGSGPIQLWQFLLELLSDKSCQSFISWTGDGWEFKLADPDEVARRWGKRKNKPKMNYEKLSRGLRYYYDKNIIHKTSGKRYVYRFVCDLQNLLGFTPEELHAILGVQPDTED
# Method in brief: as §1
# SPDEF = target: T8, SPDEF (Homo sapiens, UniProt O95238 1-335)
# T8 sequence: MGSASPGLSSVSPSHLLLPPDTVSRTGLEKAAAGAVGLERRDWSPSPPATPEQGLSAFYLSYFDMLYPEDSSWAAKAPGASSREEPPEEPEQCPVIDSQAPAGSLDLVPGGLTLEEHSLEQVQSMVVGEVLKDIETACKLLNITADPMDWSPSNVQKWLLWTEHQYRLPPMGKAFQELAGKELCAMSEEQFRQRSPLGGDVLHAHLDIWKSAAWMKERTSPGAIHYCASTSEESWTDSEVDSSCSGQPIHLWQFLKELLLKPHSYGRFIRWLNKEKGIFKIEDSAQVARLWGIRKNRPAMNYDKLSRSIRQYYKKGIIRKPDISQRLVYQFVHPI
# Method in brief: as §1
# ETV7 = target: T9, ETV7 (Homo sapiens, UniProt Q9Y603 1-341)
# T9 sequence: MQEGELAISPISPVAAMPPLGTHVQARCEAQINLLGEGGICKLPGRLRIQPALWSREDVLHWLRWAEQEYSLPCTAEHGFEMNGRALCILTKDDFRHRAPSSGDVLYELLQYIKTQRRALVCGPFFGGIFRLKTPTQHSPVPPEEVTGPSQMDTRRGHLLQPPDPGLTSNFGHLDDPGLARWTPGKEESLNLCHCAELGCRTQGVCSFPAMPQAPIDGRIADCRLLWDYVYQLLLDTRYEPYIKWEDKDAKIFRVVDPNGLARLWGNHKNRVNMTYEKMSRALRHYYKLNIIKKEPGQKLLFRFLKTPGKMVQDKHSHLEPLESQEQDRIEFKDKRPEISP
# Method in brief: as §1
# ELF5 = target: T10, ELF5 (Homo sapiens, UniProt Q9UKW6-2 1-255)
# T10 sequence: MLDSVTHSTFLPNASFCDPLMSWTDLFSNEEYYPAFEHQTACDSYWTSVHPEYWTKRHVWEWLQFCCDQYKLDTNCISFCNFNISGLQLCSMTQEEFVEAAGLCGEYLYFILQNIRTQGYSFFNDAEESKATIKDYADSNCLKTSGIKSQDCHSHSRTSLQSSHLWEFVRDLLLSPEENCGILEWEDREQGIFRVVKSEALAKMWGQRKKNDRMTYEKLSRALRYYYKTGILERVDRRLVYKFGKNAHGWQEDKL
# Method in brief: as §1
# ETV3 = target: T11, ETV3 (Homo sapiens, UniProt P41162-2 1-143)
# T11 sequence: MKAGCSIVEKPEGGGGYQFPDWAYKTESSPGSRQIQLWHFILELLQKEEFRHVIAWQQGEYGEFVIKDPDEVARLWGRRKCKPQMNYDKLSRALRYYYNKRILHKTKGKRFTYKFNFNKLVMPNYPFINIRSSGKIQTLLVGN
# Method in brief: as §1
# ETV6 = ETV6 (Homo sapiens, UniProt P41212 1-452)
# Method in brief: as §1
# ETV1, sequence (P50549 whole entry): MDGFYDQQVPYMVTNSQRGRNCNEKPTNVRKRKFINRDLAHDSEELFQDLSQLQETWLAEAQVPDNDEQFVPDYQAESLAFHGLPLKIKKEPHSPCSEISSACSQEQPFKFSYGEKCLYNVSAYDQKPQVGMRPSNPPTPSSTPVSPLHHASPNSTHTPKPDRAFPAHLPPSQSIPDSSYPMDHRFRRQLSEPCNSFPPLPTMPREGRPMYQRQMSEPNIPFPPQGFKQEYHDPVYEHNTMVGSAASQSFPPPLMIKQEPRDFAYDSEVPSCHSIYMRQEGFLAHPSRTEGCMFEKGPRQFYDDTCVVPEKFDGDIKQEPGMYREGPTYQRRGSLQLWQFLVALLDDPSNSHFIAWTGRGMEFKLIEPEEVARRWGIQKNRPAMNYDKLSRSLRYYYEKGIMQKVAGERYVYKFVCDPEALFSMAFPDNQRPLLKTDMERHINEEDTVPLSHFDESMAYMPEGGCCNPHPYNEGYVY
# ETV5, sequence (P41161 whole entry): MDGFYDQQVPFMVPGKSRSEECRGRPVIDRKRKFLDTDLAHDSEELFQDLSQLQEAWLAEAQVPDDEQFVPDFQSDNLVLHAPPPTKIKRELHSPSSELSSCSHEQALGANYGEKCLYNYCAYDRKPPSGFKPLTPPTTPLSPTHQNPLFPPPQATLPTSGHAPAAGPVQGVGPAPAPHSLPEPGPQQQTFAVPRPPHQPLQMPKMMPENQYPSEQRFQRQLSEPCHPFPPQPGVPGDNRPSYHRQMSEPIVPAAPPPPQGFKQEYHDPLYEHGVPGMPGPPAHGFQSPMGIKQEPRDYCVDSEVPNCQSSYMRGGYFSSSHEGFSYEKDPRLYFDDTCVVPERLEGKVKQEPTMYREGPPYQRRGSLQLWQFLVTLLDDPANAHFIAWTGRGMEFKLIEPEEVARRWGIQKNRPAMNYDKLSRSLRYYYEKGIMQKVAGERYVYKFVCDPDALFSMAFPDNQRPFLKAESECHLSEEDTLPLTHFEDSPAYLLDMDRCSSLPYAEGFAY
# ETV6, sequence (P41212 whole entry): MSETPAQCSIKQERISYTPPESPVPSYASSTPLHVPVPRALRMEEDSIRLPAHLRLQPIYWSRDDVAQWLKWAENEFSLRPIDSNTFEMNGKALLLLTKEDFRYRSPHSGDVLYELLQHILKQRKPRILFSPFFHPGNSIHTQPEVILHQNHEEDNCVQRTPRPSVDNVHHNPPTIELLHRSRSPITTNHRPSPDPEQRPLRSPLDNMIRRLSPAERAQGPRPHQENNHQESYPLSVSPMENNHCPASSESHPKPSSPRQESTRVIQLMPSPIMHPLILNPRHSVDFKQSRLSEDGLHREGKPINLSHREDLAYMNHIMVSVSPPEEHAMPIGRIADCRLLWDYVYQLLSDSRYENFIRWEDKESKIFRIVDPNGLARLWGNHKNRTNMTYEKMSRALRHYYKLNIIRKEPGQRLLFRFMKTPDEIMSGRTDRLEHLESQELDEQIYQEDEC
# ELF4, sequence (Q99607 whole entry): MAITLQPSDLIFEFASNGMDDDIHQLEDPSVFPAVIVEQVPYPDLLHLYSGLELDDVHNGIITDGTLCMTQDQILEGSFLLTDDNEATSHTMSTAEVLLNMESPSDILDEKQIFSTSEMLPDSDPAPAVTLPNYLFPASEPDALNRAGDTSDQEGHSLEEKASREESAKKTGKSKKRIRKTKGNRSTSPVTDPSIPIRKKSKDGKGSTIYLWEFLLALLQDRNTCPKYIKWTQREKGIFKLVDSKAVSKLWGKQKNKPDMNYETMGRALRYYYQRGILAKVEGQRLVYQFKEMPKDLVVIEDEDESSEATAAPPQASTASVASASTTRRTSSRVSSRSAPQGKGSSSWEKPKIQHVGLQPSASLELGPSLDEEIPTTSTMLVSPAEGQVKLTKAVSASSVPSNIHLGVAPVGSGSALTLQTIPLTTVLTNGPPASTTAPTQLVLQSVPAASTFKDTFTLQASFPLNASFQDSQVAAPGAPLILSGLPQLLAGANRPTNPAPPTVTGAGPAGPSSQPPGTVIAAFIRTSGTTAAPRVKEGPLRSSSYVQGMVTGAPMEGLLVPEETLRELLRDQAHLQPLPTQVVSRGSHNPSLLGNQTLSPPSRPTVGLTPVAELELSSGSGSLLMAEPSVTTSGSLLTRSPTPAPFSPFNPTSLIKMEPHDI
Sequence,binding signal (FEV),binding signal (ETV5),binding signal (SPIC),binding signal (ELF4),binding signal (ELK4),binding signal (ETV2),binding signal (ETV1),binding signal (ERF),binding signal (ETV3L),binding signal (ETS2),binding signal (SPDEF),binding signal (ETV7),binding signal (ELF5),binding signal (ETV3),binding signal (ETV6)
TGGTCC,"1.12 fold enrichment (6-mer frequency, TF over GST control)","1.23 fold enrichment (6-mer frequency, TF over GST control)","1.32 fold enrichment (6-mer frequency, TF over GST control)","1.22 fold enrichment (6-mer frequency, TF over GST control)","1.29 fold enrichment (6-mer frequency, TF over GST control)","1.23 fold enrichment (6-mer frequency, TF over GST control)","1.2 fold enrichment (6-mer frequency, TF over GST control)","1.19 fold enrichment (6-mer frequency, TF over GST control)","1.1 fold enrichment (6-mer frequency, TF over GST control)","1.23 fold enrichment (6-mer frequency, TF over GST control)","1.26 fold enrichment (6-mer frequency, TF over GST control)","1.18 fold enrichment (6-mer frequency, TF over GST control)","1.19 fold enrichment (6-mer frequency, TF over GST control)","1.28 fold enrichment (6-mer frequency, TF over GST control)","1.18 fold enrichment (6-mer frequency, TF over GST control)"
CAACCA,"1.12 fold enrichment (6-mer frequency, TF over GST control)","1.13 fold enrichment (6-mer frequency, TF over GST control)","1.02 fold enrichment (6-mer frequency, TF over GST control)","1.11 fold enrichment (6-mer frequency, TF over GST control)","1.07 fold enrichment (6-mer frequency, TF over GST control)","1.09 fold enrichment (6-mer frequency, TF over GST control)","1.09 fold enrichment (6-mer frequency, TF over GST control)","1.14 fold enrichment (6-mer frequency, TF over GST control)","1.05 fold enrichment (6-mer frequency, TF over GST control)","1.1 fold enrichment (6-mer frequency, TF over GST control)","1.09 fold enrichment (6-mer frequency, TF over GST control)","1.04 fold enrichment (6-mer frequency, TF over GST control)",–,"1.1 fold enrichment (6-mer frequency, TF over GST control)","1.03 fold enrichment (6-mer frequency, TF over GST control)"
